A short description of assay [1]: qHTS assay to identify small molecule antagonists of the sonic hedgehog signaling (Shh) pathway (AID 1259369; calls by dose curve; also: nearly all actives have a fitted effect of over 45% in size; also: potency is read from the fitted curve at half-maximal effect). In outline: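 Inhibition of Shh signalling is measured as reduced Gli1-response-element firefly luciferase output in an NIH/3T3-derived stable reporter clone stimulated with conditioned medium for 24hr.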
Background: qHTS replaces the single test concentration by a dilution series.

The nature of assay [2]: qHTS assay to identify small molecule agonists of the androgen receptor (AR) signaling pathway in the presence of an antagonist - cell viability counter screen (AID 1259379).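 Also: MDA-kb2 human breast cancer cells carrying an MMTV luciferase reporter; series mostly up to about 92 µM; nearly all actives have a fitted effect of over 25% in size.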 In outline:
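Fluorescence from CellTiter-Fluor, added after 15 hr and read 1 hr later, gave cell viability. Cells were MDA-kb2 exposed to compounds (15 concentrations) in the presence of 3.0uM nilutamide at 37C, 0% CO2.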

For assay [3], the target named is Estrogen receptor (Homo sapiens) (UniProt P03372). Put plainly: qHTS assay to identify small molecule agonists of the estrogen receptor alpha (ER-alpha) signaling pathway in the presence of an antagonist (AID 1259383; calls by dose curve; also: top concentration of the series differs between compounds; nearly all actives have a fitted effect of over 15% in size). In outline:
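Cells are hormone-deprived for 5 days (charcoal-stripped FBS, no phenol red), plated for 24hr, spiked with 10.0nM ICI-182,780, then dosed at 15 concentrations. After 22hr at 37C, ONE-Glo luminescence reports ERE-luciferase activity.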

Assay [4] can be described thus: qHTS assay to identify small molecule agonists or antagonists of the thyroid stimulating hormone receptor (TSHR) signaling pathway - wild type cell line counter screen (AID 1259384; calls by dose curve). In outline: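 Wild-type Hek293 cells, 800/well, 18 h at 37C, then compound with Ro20-1724 for 30 min RT. cAMP by HTRF (cAMP-d2/anti-cAMP cryptate), 1 h RT, fluorescence read. 15 concentrations, triplicates.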

The target of assay [5] is Thyrotropin receptor (Homo sapiens) (UniProt P16473). The assay can be described thus: qHTS assay to identify small molecule antagonists of the thyroid stimulating hormone receptor (TSHR) signaling pathway (AID 1259385; calls by dose curve; also: nearly all actives have a fitted effect of over 20% in size; also: potency is read from the fitted curve at half-maximal effect). In outline: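 TSHR-HEK293 cells (800/well) plated 18 h, then compounds with Ro20-1724 and TSH at 1.5 ng/mL final, 30 min at room temperature. cAMP quantified by HTRF (cAMP-d2/anti-cAMP-cryptate, 1 h); 15 concentrations in triplicate.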
Chain of Thyrotropin receptor (Homo sapiens) (P16473 whole entry, looked up): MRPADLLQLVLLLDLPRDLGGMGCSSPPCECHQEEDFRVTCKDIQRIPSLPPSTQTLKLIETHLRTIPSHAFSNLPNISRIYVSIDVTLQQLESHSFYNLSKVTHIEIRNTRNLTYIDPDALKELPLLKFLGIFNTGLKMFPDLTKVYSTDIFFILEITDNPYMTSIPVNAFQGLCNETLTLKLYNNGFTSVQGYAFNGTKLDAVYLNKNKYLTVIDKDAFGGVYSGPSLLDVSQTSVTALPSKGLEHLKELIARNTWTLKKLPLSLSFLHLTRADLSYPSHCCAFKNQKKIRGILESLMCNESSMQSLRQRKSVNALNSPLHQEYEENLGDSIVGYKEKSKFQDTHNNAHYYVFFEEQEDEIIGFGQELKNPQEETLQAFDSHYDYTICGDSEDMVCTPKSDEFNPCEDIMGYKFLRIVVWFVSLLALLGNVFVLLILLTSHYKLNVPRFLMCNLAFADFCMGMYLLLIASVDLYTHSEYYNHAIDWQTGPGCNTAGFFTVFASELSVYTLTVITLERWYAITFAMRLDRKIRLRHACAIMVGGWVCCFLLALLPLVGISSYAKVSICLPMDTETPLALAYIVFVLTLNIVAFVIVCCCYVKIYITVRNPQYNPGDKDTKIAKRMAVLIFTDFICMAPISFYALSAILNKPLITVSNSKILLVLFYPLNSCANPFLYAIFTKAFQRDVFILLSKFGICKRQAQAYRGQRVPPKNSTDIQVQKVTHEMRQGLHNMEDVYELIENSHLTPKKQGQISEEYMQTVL

The nature of assay [6]: qHTS assay to identify small molecule agonists of the estrogen receptor alpha (ER-alpha) signaling pathway in the presence of an antagonist - cell viability counter screen (AID 1259386).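 Also: cells exposed to compounds for 22 h at 37 °C before the viability read; nearly all actives have a fitted effect of over 30% in size.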 Also: potency is read from the fitted curve at half-maximal effect. In outline: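 Cells are starved of estrogens for 5 days in charcoal-stripped serum, seeded for 24hr and co-treated with ICI-182,780 (10.0nM final) and test compounds. After 22hr at 37C, viability is read as CellTiter-Fluor fluorescence.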

The target in assay [7] is Progesterone receptor (Homo sapiens) (UniProt P06401). Put plainly: qHTS assay to identify small molecule agonists of the progesterone receptor (PR) signaling pathway (AID 1346784; calls by dose curve; also: nearly all actives have a fitted effect of over 30% in size; also: potency is read from the fitted curve at half-maximal effect). In outline: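 Agonist qHTS: compounds pinned onto 3,000 PR-UAS-bla HEK 293T cells per well in charcoal-stripped serum medium, 16hr at 37C, then beta-lactamase activity measured by LiveBLAzer FRET fluorescence after 2 hours at room temperature.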
Chain of Progesterone receptor (Homo sapiens) (P06401 whole entry, looked up): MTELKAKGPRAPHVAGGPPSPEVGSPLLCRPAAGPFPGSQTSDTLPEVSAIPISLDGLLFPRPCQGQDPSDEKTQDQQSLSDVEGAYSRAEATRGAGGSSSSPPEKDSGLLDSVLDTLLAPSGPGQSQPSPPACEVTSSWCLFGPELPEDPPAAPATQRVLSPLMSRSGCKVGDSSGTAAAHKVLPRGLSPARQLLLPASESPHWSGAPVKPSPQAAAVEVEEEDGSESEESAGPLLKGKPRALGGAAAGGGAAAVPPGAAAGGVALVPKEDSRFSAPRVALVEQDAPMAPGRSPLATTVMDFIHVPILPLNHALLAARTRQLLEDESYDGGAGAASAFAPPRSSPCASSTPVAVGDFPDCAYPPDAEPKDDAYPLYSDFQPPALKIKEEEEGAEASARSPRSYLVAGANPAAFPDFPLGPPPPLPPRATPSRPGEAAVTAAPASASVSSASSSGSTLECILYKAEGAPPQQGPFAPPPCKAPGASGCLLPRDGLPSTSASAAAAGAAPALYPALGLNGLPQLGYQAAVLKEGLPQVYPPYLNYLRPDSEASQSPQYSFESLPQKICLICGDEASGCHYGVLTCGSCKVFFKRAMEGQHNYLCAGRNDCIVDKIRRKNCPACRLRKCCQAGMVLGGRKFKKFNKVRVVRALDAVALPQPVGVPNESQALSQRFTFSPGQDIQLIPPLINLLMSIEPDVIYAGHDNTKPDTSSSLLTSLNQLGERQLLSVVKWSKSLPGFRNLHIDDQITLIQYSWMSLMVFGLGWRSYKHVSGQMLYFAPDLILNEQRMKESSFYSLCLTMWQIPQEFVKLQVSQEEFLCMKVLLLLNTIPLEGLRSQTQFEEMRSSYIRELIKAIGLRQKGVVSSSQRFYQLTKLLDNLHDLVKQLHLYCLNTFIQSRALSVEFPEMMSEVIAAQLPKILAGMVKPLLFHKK

Assay [8] shares this target. Put plainly: qHTS assay to identify small molecule antagonists of the progesterone receptor (PR) signaling pathway (AID 1346795; active = well fitted inhibition curve with a large enough effect in the signal ratio in the repeat runs, not every such curve was filed as active; the % refers to the signal ratio; also: potency is read from the fitted curve at half-maximal effect). In outline: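 Antagonist mode with agonist R5020 at 1 nM final and 16 hr incubation at 37C. Reporter was beta-lactamase driven by UAS in HEK293T (PR-UAS-bla), 2% charcoal-stripped serum; signal from LiveBLAzer FRET substrate, 2 hr at room temperature.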

Assay [9] can be described thus: qHTS assay to identify small molecule antagonists of the progesterone receptor (PR) signaling pathway - cell viability counter screen (AID 1346798). Also: nearly all actives have a fitted effect of over 50% in size. Also: potency is read from the fitted curve at half-maximal effect. In outline:
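Cytotoxicity read as CellTiter-Glo luminescence (30 min, room temperature) in the same wells as the beta-lactamase readout. HEK293T PR-UAS-bla cells in charcoal-stripped 2% FBS received compound and R5020, then 16 h at 37C, 5% CO2.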

Assay [10] can be described thus: qHTS assay to identify small molecule agonists of the progesterone receptor (PR) signaling pathway - cell viability counter screen (AID 1346799; calls by dose curve; also: potency is read from the fitted curve at half-maximal effect; nearly all actives have a fitted effect of over 45% in size). In outline:
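Cytotoxicity measured by CellTiter-Glo luminescence (30 min, RT) in the same wells as the PR beta-lactamase agonist read. Those HEK293T cells had 16 h compound treatment at 37 C in 2% charcoal-stripped FBS medium.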

A short description of assay [11]: qHTS assay to identify small molecule antagonists of the TGF-beta/Smad signaling pathway - cell viability counter screen (AID 1346824). Also: nearly all actives have a fitted effect of over 50% in size. Also: potency is read from the fitted curve at half-maximal effect. In outline:
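SBE-bla HEK 293T cells, incubated overnight, then compound plus 0.25 ng/mL TGF-beta1 (stock added) for 5 hr at 37 C. Viability was read in the same wells by CellTiter-Glo luminescence after 30 min at room temperature.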

A short description of assay [12]: qHTS assay to identify small molecule agonists of the TGF-beta/Smad signaling pathway (AID 1346859; active = well fitted activation curve with a large enough effect in the signal ratio in the repeat runs, not every such curve was filed as active; the % refers to the signal ratio; also: series mostly up to about 77 µM). In outline:
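Fluorescence (ex 405 nm; em 460 and 530 nm) was read 2 h after LiveBLAzer FRET substrate at RT. The preceding compound treatment of overnight-plated SBE-bla HEK293T cells lasted 5 h at 37 C.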

Assay [13] has as its target Thyrotropin-releasing hormone receptor (Homo sapiens) (UniProt P34981). The assay can be described thus: qHTS assay to identify small molecule antagonists of the thyrotropin-releasing hormone receptor (TRHR) signaling pathway (AID 1346877; active = well fitted inhibition curve with a large enough effect in the repeat runs, not every such curve was filed as active; also: series mostly up to about 51 µM). In outline:
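Cells (TRHR-HEK293) are plated and kept 18 h at 37 °C/5% CO2. A calcium-sensitive dye is added for 2 h, compound follows for 5 min at room temperature, and TRH is then given at 1 nM final.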

Assay [14] has the same target. Put plainly: qHTS assay to identify small molecule agonists of the thyrotropin-releasing hormone receptor (TRHR) signaling pathway (AID 1346891; calls by dose curve; also: series mostly up to about 58 µM). In outline:
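Agonist-mode intracellular calcium readout: kinetic fluorescence over 3 min at 1 s intervals after compound addition to TRHR-HEK293 cells (18 h seeded, 2 h dye-loaded at 37 C). Fifteen concentrations, triplicates.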

Assay [15] is described as follows: qHTS assay to identify small molecule agonists of the estrogen receptor beta (ER-beta) signaling pathway - cell viability counter screen (AID 1259380). Also: nearly all actives have a fitted effect of over 30% in size. Also: potency is read from the fitted curve at half-maximal effect. In outline:
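Same-well viability counter screen. Cells: ER-beta-UAS-bla HEK293T, plated 6 hr before compound, in 2% charcoal-stripped FBS. Compound exposure 16 hr, 37C; viability by CellTiter-Glo luminescence after 30 min at room temperature.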

Assay [16] addresses Androgen receptor (Homo sapiens) (UniProt P10275). Put plainly: qHTS assay to identify small molecule agonists of the androgen receptor (AR) signaling pathway in the presence of an antagonist (AID 1259381; calls by dose curve; also: nearly all actives have a fitted effect of over 15% in size). In outline: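 Cells are MDA-kb2 (human breast carcinoma, MMTV-luc, AR/GR responsive). Nilutamide is present at 3.0uM final throughout; compounds are added at 15 concentrations and incubated 16hr at 37C before ONE-Glo luminescence detection.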

A short description of assay [17]: qHTS assay to identify small molecule antagonists of the estrogen receptor beta (ER-beta) signaling pathway - cell viability counter screen (AID 1259382). Also: nearly all actives have a fitted effect of over 55% in size. Also: potency is read from the fitted curve at half-maximal effect. In outline: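 Following a 6 hr plating period, HEK293T cells carrying a UAS-driven beta-lactamase reporter under ER-beta control received compounds and 1nM E2 (final). After 16 hr at 37C and 2 hr substrate loading, CellTiter-Glo luminescence indicated viability.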

A short description of assay [18]: qHTS assay to identify small molecule agonists of the TGF-beta/Smad signaling pathway - cell viability counter screen (AID 1346829). Also: nearly all actives have a fitted effect of over 45% in size. Also: potency is read from the fitted curve at half-maximal effect. In outline:
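Luminescence from CellTiter-Glo, read after a 30 min room-temperature incubation, gives cell viability of SBE-bla HEK 293T cells treated 5 hr with compounds at 37 C.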

Records with an inconclusive call do not appear. Active and inactive are the calls of the source. Unless noted, calls follow the shape of the dose curve; as a rule, active = well fitted curve in the direction sought with a large enough effect in the repeat runs; inconclusive = weak or mixed curves; inactive = no such curve, though single readings can be large; an effect the other way counts as inactive or inconclusive.

Chain of Thyrotropin-releasing hormone receptor (Homo sapiens) (P34981 whole entry, looked up): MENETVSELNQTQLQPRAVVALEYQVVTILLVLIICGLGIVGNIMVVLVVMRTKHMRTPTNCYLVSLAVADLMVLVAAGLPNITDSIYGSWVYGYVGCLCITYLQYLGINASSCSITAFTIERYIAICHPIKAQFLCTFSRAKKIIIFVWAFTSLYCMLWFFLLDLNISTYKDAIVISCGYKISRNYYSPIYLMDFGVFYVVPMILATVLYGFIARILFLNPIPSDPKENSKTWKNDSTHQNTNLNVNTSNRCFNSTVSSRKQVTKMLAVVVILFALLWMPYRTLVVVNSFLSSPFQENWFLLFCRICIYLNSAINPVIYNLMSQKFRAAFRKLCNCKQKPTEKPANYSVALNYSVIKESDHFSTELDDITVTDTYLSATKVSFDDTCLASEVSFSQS
Chain of Estrogen receptor (Homo sapiens) (P03372 whole entry, looked up): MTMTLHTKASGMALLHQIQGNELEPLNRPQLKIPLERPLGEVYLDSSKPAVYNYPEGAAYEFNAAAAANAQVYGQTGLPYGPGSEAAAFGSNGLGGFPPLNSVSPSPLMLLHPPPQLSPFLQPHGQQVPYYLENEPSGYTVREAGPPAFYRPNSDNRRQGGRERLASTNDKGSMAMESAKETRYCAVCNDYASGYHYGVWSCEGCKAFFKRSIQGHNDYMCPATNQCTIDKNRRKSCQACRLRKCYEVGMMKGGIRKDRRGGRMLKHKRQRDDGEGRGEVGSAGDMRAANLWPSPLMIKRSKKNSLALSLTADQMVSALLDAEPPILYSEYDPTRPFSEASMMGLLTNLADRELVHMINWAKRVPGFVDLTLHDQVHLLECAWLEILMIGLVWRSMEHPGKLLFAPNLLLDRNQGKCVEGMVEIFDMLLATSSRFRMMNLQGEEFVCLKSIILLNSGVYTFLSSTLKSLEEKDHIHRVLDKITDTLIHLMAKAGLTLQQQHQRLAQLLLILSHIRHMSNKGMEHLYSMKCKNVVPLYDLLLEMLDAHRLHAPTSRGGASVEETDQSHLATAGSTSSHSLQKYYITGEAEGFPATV
Chain of Androgen receptor (Homo sapiens) (P10275 whole entry, looked up): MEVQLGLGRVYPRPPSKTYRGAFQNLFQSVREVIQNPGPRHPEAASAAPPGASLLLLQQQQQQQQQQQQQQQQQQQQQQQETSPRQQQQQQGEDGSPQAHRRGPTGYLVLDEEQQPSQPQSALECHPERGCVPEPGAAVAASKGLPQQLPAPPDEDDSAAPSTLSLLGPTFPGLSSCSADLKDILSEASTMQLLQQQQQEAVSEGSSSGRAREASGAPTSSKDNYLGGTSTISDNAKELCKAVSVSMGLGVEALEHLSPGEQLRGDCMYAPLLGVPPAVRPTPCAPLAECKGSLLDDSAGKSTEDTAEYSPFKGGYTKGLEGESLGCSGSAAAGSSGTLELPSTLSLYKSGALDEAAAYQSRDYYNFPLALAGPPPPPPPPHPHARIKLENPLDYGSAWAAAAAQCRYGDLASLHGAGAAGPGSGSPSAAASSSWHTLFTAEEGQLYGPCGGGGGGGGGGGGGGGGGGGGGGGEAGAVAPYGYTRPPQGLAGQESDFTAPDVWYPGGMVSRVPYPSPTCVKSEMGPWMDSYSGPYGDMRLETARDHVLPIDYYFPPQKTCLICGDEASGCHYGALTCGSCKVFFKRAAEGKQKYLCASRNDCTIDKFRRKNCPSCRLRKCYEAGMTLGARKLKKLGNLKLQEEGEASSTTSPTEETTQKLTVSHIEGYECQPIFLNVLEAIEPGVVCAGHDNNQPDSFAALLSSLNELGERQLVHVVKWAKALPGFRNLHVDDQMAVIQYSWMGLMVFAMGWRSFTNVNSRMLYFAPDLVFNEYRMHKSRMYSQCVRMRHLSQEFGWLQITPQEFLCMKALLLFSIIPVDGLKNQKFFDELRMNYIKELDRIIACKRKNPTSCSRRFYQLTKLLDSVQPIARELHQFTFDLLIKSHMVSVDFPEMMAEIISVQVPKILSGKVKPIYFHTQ

With `ClC(Cl)=C(c1ccc(Cl)cc1)c1ccc(Cl)cc1`, the Potency result in [1], in assay [2], in assay [3], in assay [6], in assay [7] and in [9] was “inactive” each time. The Potency result in assay [11], in assay [13] and in assay [14] was “inactive” throughout. Moreover, the call in assay [4] and in [12] was inactive. In addition, the figures for the Potency in [5], in assay [8] and in assay [10] were 28 µM (active), 6.26 µM (active) and 61.1 µM (active), respectively.
Turning to `Cc1cc(C(C)(C)c2cc(C)c(O)c(C)c2)cc(C)c1O`, the Potency entry in assay [1], in assay [16], in assay [5] and in assay [11] was “inactive” in each case. In addition, the Potency in assay [15] was 52.7 µM (active); in assay [17], 26.4 µM (active); in assay [9] it was 41.8 µM (active); in assay [10], 59.1 µM (active). For the same compound, in assay [4], the result was inactive.
In the case of `Nc1ccc(Cc2ccc(N)c(Cl)c2)cc1Cl`, the Potency is 21 µM (active) in assay [1], 18.7 µM (active) in assay [15], 46.9 µM (active) in assay [17] and 13.2 µM (active) in assay [8]. Besides, the Potency entry in assay [3], in assay [5], in assay [11], in assay [18], in assay [13] and in assay [14] was “inactive” throughout. The compound was classed as inactive in [12].
In the case of `CC(=O)/C=C/c1ccc2c(c1)OCO2`, the Potency in assay [1] was 17.3 µM (active). In addition, the Potency result in assay [15], in assay [16], in assay [17], in assay [5], in assay [6] and in assay [7] was “inactive” each time. Moreover, the Potency entry in assay [11] and in assay [18] was “inactive” each time. In addition, the compound was classed as inactive in assay [12].
For `BrC(Br)Br`, the Potency result in [1], in assay [2], in assay [15], in assay [5], in [11] and in [18] was “inactive” throughout. The compound was called inactive in assay [4] and in assay [12]. Moreover, the Potency in [7] was 7.7 µM (active).
On to `N#CCCSCCC#N`, for which the Potency result in [1], in [15], in [16], in [17], in assay [3] and in assay [5] was “inactive” each time. In addition, the Potency entry in [6], in [7], in assay [8], in assay [9], in [11] and in assay [18] was “inactive” throughout. Moreover, the Potency result in assay [13] and in [14] was “inactive” each time. Moreover, the outcome in assay [4] and in [12] was inactive.
For the compound `N#C/C=C/C#N`, the Potency result in assay [1], in assay [2], in assay [15], in assay [5], in [7] and in assay [9] was “inactive” each time. The Potency result in assay [11], in assay [13] and in assay [14] was “inactive” throughout. The call in assay [4] and in assay [12] was inactive. Moreover, the Potency in assay [8] was 45.3 µM (active).
As for `CCCCCCCCCC[N+](C)(C)CCCCCCCCCC`, the Potency in assay [1] is 0.969 µM (active); in assay [15] it was 15.4 µM (active); in assay [17], 17.2 µM (active); in [6], 68.6 µM (active); in [9] it was 19.3 µM (active); in assay [11], 43.6 µM (active). Besides, the Potency in assay [18] is 38.9 µM (active). For the same compound, the Potency entry in [3] is “inactive”. The compound was classed as inactive in assay [4].
Consider `CN(C)[C@@H]1C(=O)C(C(N)=O)=C(O)[C@@]2(O)C(=O)C3=C(O)c4c(O)ccc(Cl)c4[C@@](C)(O)[C@H]3C[C@@H]12`, for which the Potency in assay [1] was 55.6 µM (active). In addition, the Potency result in [2], in [6], in [9], in [11], in assay [18] and in [13] was “inactive” throughout. Also, the Potency entry in assay [14] is “inactive”. In addition, the result in [4] was inactive.
